According to PubChem BioAssay (EPA / NIEHS):
Records with an inconclusive call do not appear. Active and inactive are the calls of the source. How the source made its calls: active means hit-call score of the fitted dose curve at least 0.9, where 1 is the maximum; inconclusive means response in the unintended direction; inactive means score below 0.9.

Each compound was assayed on rat Monoamine Oxidase, MAO-A, Central (MAOAC), gene 29253 (assay: NVS_ENZ_rMAOAC: NovaScreen (NVS) Enzymatic Assay for rat Monoamine Oxidase, MAO-A, Central (MAOAC) (AID 2283243);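 further: potency refers to inhibition seen as signal drop below DMSO baseline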).
Procedure, shortened: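 Rat brain tissue extract used as enzyme source in a cell-free radiometric assay, read by scintillation counting 1.5 hours after dosing. Loss of signal relative to DMSO baseline scored; primary screen at 25 uM in duplicate, actives followed up in concentration series.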

| SMILES | AC50 |
| --- | --- |
| NCc1cccc(C2CCN(C(=O)c3ccc(C#Cc4ccccc4F)o3)CC2)c1 | 1.72 µM (active) |
| CCOC(=O)O[C@H](C)OC(=O)c1ccc2c(c1)cc(C(=O)NC1CCN(C(C)C)CC1)n2Cc1cc(-c2ccc(Cl)s2)on1 | 23.6 µM (active) |
| Clc1cc(Cl)c2c(c1)N=C1CCCCCN1C2 | 8.08 µM (active) |
| N=C(N)c1ccc(OCCCCCOc2ccc(C(=N)N)cc2)cc1 | 0.203 µM (active) |
| Nc1ccc2c(c1)C(=O)c1ccccc1C2=O | 3.68 µM (active) |

The compounds below were run against human Neonicotinoid receptor (NNR), CHRNA2 (gene 1135) (UniProt Q15822) (assay: NVS_LGIC_hNNR_NBungSens: NovaScreen (NVS) Ligand-Gated Ion Channel Assay for human Neonicotinoid receptor (NNR) (AID 2283313)).
Procedure, shortened: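 Radioligand displacement on human neuroblastoma membranes, 2 h, filter-based scintillation counting. Primary screen in duplicate at 25 uM; chemicals passing threshold (e.g. 30% inhibition) run singleton concentration-response to 50 uM; loss of binding fitted versus DMSO.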

Sequence of human Neonicotinoid receptor (NNR), CHRNA2 (gene 1135) (Q15822 whole entry, looked up): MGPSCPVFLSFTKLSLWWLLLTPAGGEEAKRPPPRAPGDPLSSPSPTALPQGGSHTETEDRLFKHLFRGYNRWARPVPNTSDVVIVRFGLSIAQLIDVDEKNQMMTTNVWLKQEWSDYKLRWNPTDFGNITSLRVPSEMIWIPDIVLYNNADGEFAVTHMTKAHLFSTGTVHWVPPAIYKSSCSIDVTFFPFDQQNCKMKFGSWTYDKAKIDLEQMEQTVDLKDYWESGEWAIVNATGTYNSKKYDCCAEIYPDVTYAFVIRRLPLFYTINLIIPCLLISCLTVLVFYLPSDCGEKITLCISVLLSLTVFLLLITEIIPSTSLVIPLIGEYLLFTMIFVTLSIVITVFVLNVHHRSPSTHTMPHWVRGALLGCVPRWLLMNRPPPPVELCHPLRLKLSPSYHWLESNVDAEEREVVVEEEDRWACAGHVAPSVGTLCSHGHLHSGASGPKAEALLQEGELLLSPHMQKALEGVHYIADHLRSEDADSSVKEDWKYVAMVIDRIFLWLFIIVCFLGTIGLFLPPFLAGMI

| SMILES | AC50 | outcome |
| --- | --- | --- |
| COc1ccc(OC(F)(F)F)cc1CN[C@H]1CCCN[C@H]1c1ccccc1 | 25 µM (active) | – |
| O=c1[nH]c2ccc(S(=O)CCN3CCC(Cc4ccc(F)cc4)CC3)cc2o1 (stereo not given) | 5.31 µM (active) | – |
| NC(=O)N(O)[C@@H]1C=C[C@H](Oc2cccc(Oc3ccc(F)cc3)c2)C1 | 41.2 µM (active) | – |
| CNS(=O)(=O)c1cc(C(=O)N2CCC(CCN3C4CCC3CC(n3c(C)nc5ccccc53)C4)(c3cccc(F)c3)CC2)c(Cl)cc1F (stereo not given) | – | inactive |
| O=C(c1ccc(OCCN2CCCCC2)cc1)c1c(-c2ccc(O)cc2)sc2cc(O)ccc12 | 16.7 µM (active) | – |
| Clc1cc(Cl)c2c(c1)N=C1CCCCCN1C2 | 1.98 µM (active) | – |
| COc1cccc(-c2ccc(/C=C\CN3CCCCCC3)cc2Cl)c1 | 22.6 µM (active) | – |

These compounds were tested against bovine Gamma-Aminobutyric Acid Type A Receptor BDZ, alpha 1 site (GABARa1), GABRA1 (gene 780973) (UniProt P08219) (assay: NVS_LGIC_bGABARa1: NovaScreen (NVS) Ligand-Gated Ion Channel Assay for bovine Gamma-Aminobutyric Acid Type A Receptor BDZ, alpha 1 site (GABARa1) (AID 2283321)).
Procedure, shortened: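 Radioligand competition binding on bovine cortical membranes, 0.75 h, filter-based scintillation counting. Primary single concentration 25 uM in duplicate; actives rerun in concentration-response to 50 uM max. Loss of signal fitted versus DMSO.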

Sequence of bovine Gamma-Aminobutyric Acid Type A Receptor BDZ, alpha 1 site (GABARa1), GABRA1 (gene 780973) (P08219 whole entry, looked up): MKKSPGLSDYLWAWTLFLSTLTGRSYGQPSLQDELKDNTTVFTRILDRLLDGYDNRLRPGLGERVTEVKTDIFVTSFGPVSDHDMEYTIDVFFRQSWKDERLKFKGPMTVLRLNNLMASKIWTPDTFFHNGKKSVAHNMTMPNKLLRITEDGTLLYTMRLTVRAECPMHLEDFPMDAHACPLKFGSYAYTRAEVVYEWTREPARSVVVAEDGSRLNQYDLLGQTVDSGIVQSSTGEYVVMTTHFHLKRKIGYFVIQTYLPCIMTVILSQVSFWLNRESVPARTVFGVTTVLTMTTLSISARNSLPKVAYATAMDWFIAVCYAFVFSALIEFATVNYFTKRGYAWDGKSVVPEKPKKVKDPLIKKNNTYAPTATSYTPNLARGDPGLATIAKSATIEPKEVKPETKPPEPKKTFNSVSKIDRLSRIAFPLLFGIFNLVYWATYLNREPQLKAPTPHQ

| SMILES | outcome | AC50 |
| --- | --- | --- |
| NC(=O)N(O)[C@@H]1C=C[C@H](Oc2cccc(Oc3ccc(F)cc3)c2)C1 | inactive | – |
| COc1cccc(-c2ccc(/C=C\CN3CCCCCC3)cc2Cl)c1 | – | 11.7 µM (active) |
| C/C=C/C=C/C(=O)O | – | 20.9 µM (active) |

What follows are compounds tested against Norway rat Vesicular Monoamine Transporter (VMAT2), neurotransmitter transporter, Slc18a2 (gene 25549) (UniProt Q01827) (assay: NVS_TR_rVMAT2: NovaScreen (NVS) Transporter Assay for Norway rat Vesicular Monoamine Transporter (VMAT2), neurotransmitter transporter (AID 2283376);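 further: actives lower the bound radioligand signal below the DMSO level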).
Procedure, shortened: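 Tissue: rat forebrain extract. Format: competitive radioligand binding, cell-free. Timepoint: 1 h. Readout: filter radiodetection/scintillation. Screen: 25 uM in duplicate, then concentration series for actives. Baseline: DMSO.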

Sequence of Norway rat Vesicular Monoamine Transporter (VMAT2), neurotransmitter transporter, Slc18a2 (gene 25549) (Q01827 whole entry, looked up): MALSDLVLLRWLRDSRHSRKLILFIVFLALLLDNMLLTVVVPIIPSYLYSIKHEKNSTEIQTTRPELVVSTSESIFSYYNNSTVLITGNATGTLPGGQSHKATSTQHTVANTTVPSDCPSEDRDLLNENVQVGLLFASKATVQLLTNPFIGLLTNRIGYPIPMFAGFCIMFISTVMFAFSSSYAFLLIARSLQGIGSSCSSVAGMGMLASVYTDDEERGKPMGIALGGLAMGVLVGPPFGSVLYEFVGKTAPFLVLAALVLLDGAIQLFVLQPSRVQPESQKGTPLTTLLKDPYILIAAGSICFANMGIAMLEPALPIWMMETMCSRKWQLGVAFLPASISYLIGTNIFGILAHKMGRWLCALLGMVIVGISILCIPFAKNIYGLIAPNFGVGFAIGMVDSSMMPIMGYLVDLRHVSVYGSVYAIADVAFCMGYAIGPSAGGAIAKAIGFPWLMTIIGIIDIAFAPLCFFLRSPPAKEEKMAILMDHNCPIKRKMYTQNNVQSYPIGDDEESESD

| SMILES | AC50 | outcome |
| --- | --- | --- |
| CCOC(=O)O[C@H](C)OC(=O)c1ccc2c(c1)cc(C(=O)NC1CCN(C(C)C)CC1)n2Cc1cc(-c2ccc(Cl)s2)on1 | 5.06 µM (active) | – |
| N=C(N)c1ccc(OCCCCCOc2ccc(C(=N)N)cc2)cc1 | 5.98 µM (active) | – |
| O=C1c2ccccc2C(=O)N1CCc1noc(-c2ccc(CN3CCCCCC3)s2)n1 | 2.87 µM (active) | – |
| COCCOc1cc2cc(C(=O)NC3CCN(C(C)C)CC3)n(CC(=O)Nc3ccc(Cl)cn3)c2cn1 | – | inactive |
| COc1ccc(-n2nc(C(F)F)cc2-c2ccc(S(C)=O)cc2)cc1 (stereo not given) | 4.96 µM (active) | – |
